# Laboratory results taken from PubChem BioAssay AID651820 (National Center for Advancing Translational Sciences (NCATS), 2012).
# About 12,000 (3.5%) of roughly 340,000 compounds were called active. Roughly 18% stayed inconclusive and do not appear here. The full list was thinned out, with actives kept by preference. A number with no mark means an inactive call. The call rests on the fitted dose curve; in most records, active means well fitted inhibition curve with a large enough effect; inconclusive means small, poorly fitted or top-dose-only effect, or another doubt; inactive means no such curve, though single readings can be large or run the other way.
# Assay: qHTS Assay for Inhibitors of Hepatitis C Virus (HCV)
# Details: Huh7.5.1 HCVcc-Cre infection, luciferase reporter, 44 h; series mostly up to 41.8 µM; activity change, negative = inhibition: at the top concentration
# How it was run: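 Cells (1,000/well) were plated 4 h before compound, then infected with HCVcc-Cre virus (~0.5 moi). After 44 h further culture, infection was read as luciferase luminescence following a 15 min substrate incubation at room temperature.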
# On the % scale 0 is the no-effect control and ±100 the full control effect; potency means the concentration at half of the fitted maximal effect.
SMILES,"activity change, negative = inhibition",Potency
Cc1ccccc1SCC(=O)OCC(=O)N1CC(=O)Nc2ccccc21,7.25%,
O=C1CN(C(=O)COC(=O)/C=C/c2ccc(F)cc2)c2ccccc2N1,3.6%,
Cc1ccc(S(=O)(=O)N2CCC(C(=O)N3CCCCCCC3)CC2)cc1,19.1%,
O=C(NN=Cc1ccccc1O)NN=Cc1ccccc1O,,5.01 µM (active)
CCCCN1C(N)=NC[C@@H]1Cc1ccccc1,14%,
Cc1cc(NC(=O)CSc2nnnn2-c2ccc(F)cc2)no1,16.5%,
Cn1c(=O)c2c(nc(Br)n2CCSc2nc3ccccc3o2)n(C)c1=O,-24%,
CCOC(=O)N(Cc1ccccc1)C1CC1,28.4%,
Cc1cccc(N2CCN(Cc3nc(C4CC4)no3)CC2)n1,16.5%,
CC(C)Cc1nnc(N)s1,35.4%,
CCOC(=O)c1c(NC(=O)CSc2cn(CC)c3ccccc23)sc2c1CCC2,5.24%,
COc1ccc(S(=O)(=O)N2CCOCC2)cc1NC(=O)COc1ccccc1,-5.17%,
CC(C)C(NC(=O)c1c(F)cccc1F)C(=O)NNC(=O)c1ccccc1 (stereo not drawn),7.93%,
COc1ccc(C(=O)COC(=O)c2c(C)noc2C)cc1Cl,-8.16%,
CCOC(=O)[C@H]1[C@H]2COc3ccc(OC)cc3[C@@H]2N2C(=O)c3ccc(F)cc3NC(=O)[C@@]12C,-4.19%,
NC(=O)NC(CC(=O)NNC(=O)c1ccccn1)c1ccc(Cl)cc1 (stereo not drawn),0.701%,
COC(=O)c1c(-c2ccsc2)oc2ccc(-c3cc(OC)c(OC)c(OC)c3)cc12,,12.6 µM (active)
COc1ccc(NC(=O)CCCNC(=O)Cn2cnc3sc4c(c3c2=O)CCCC4)cc1OC,-21%,
Cc1sc2ncnc(N3CCC(C(=O)Nc4ccc(F)cc4Cl)CC3)c2c1C,,11.2 µM (active)
CN(C)S(=O)(=O)c1ccc(N2CCCC2)c(C(=O)Nc2ccc(Br)cc2F)c1,-2.12%,
Cn1c(-c2ccc(F)cc2)cnc1SCC(=O)NCc1ccco1,4.53%,
COCCN(CCOC)C(=S)Nc1ccccc1Cl,-9.93%,
O=C1CCC/C=C\C[C@@H](CC(=O)N(CCO)Cc2ccccc2)C(=O)NCCO1,-0.947%,

SMILES,"activity change, negative = inhibition",Potency
N#Cc1c(/N=C/N2CCCC2)oc(-c2ccccc2)c1-c1ccccc1,,14.1 µM (active)
O=C(Cc1ccc(NC(=O)C2CCCN(C(=O)CCc3ccccc3)C2)cc1)Nc1ccc(C(=O)N2CCOCC2)cc1 (stereo not drawn),-13.7% [at 8.37 µM],
Cc1cc(C)c(CN2CCN(C(=O)Cn3ccc(NC(=O)OCc4ccccc4)nc3=O)CC2)c(C)c1,,4.47 µM (active)
CCC(C)(C)n1nnnc1C(c1cccs1)N1CCN(c2nc3ccccc3s2)CC1 (stereo not drawn),,10 µM (active)
CC1CCCCN1CCCNC(=O)Cn1ncc2c([nH]c3ccccc32)c1=O (stereo not drawn),12.5%,
CCC(C)N(C(=O)Cn1nc(C)c([N+](=O)[O-])c1C)C1CCS(=O)(=O)C1 (stereo not drawn),35.7%,
CN(C(=O)CN1C(=O)NC(C)(CCc2ccccc2)C1=O)c1ccccc1 (stereo not drawn),16.1%,
CCOC(=O)C1CCCN(C(=O)c2ccc(C)c(S(=O)(=O)N3CCCCC3)c2)C1 (stereo not drawn),21.1%,
N#Cc1cc([N+](=O)[O-])ccc1NC(=O)COC(=O)c1cnccn1,10.2%,
CCC1(C)NC(=O)N(CC(=O)N2CCN(c3cccc(Cl)c3)CC2)C1=O (stereo not drawn),7.91%,
Cc1ccc(-c2nc(CSCC(=O)NC3CCN(Cc4ccccc4)CC3)c(C)o2)cc1,,12.6 µM (active)
COc1ccc(C)cc1NC(=O)CSc1cccc[n+]1[O-],20.4%,
Cc1nccn1CC(=O)N/N=C/c1ccc(O)c(O)c1,11.8%,
CCOC(=O)c1cc(Sc2ccccc2N)cc(C(=O)OCC)n1,-19.6%,
Oc1ccc(N=Cc2c(O)ccc3ccccc23)cc1,12%,
CNc1nc(Nc2ccc(C)c(Cl)c2)nc(N)c1[N+](=O)[O-],,11.2 µM (active)
COc1ccc(-c2nc(CS(=O)(=O)CC(=O)NCc3cccc(Br)c3)c(C)o2)cc1,8.12%,
Cc1csc(NC(=O)Nc2ccccc2[N+](=O)[O-])n1,-16.5%,
CCCN(CC1CC1)C(=O)COC(=O)c1ccc(C)cc1O,-14.8%,
COc1ccc(S(=O)(=O)N2CCN(CC(=O)N3c4ccccc4CC3C)CC2)cc1OC (stereo not drawn),1.67%,
Cc1ccc(C)c(N2CCN(C(=O)CCCCCn3c(=S)[nH]c4ccc(N5CCOCC5)cc4c3=O)CC2)c1,,2.82 µM (active)
CCN(C(=O)COC(=O)c1c(C)nn(-c2ccccc2)c1Cl)c1c(N)n(Cc2ccccc2)c(=O)[nH]c1=O,-29.1%,
OC(c1ccc(Cl)cc1)C(CN1CCOCC1)c1ccccc1 (stereo not drawn),12.9%,

SMILES,"activity change, negative = inhibition",Potency
CC1CCCCC1NC(=O)COc1ccc(C#N)cc1 (stereo not drawn),11.6%,
O=C(CSc1nc2[nH]ncc2c(=O)n1-c1ccccc1)N1CCCc2ccccc21,-4.01%,
CC(=O)Nc1ccc(NC(=O)COC(=O)c2ccccc2C(=O)c2ccccc2)cc1,5.01%,
Cc1cccc(NC(=O)N2CC3CC(C2)c2cccc(=O)n2C3)c1 (stereo not drawn),18.3%,
CN1CCc2nc(SC(C(=O)O)c3ccccc3)c(C#N)c(-c3cccs3)c2C1 (stereo not drawn),,10 µM (active)
Cc1cc(C)cc(OCC(=O)OCC(=O)NC2CCCC2)c1,21.1%,
COc1ccccc1/C=C/C(=O)OCC(=O)NC1CCCCCC1,-4.31%,
COc1ccc(S(=O)(=O)N2CCN(c3cnccn3)CC2)cc1,16.3%,
CC1C(C)N(C(=O)CCl)c2ccccc2N1C(=O)CCl (stereo not drawn),,4.47 µM (active)
CC[C@]12c3[nH]c4ccc(Cl)cc4c3CCN1C(=O)[C@@H](CC(=O)NCCCOC)C[C@@H]2C(=O)N1CCN(C(=O)C2CC2)CC1,-19.7%,
CC/C(=C(/c1ccccc1)c1ccc(OCC[N+](C)(C)C)cc1)c1ccccc1,3.46%,
O=C1CCCCC1Sc1ccc(Cl)cc1[N+](=O)[O-] (stereo not drawn),11.8%,
Cc1nc(N)nc(Cl)c1CCC1OCCO1,4.05%,
Cc1c[n+]([O-])ccc1[N+](=O)[O-],-10.3%,
Cc1ccc(C2CCN(C(=S)Nc3cccc(Cl)c3)C2)cc1 (stereo not drawn),,12.6 µM (active)
Cc1noc(C)c1NC(=O)Nc1ccc2c(c1)C(=O)N([C@H](C)CO)C[C@H](C)[C@@H](CN(C)S(=O)(=O)c1cn(C)cn1)O2,12.7%,
COc1cccc(NC(=O)C2C(c3ccccc3)C2(Cl)Cl)c1 (stereo not drawn),,12.6 µM (active)
Cc1cc(/C=N/NC(=O)c2cccnc2)c(C)n1CC(C)C,8.27%,
CCN(CC)S(=O)(=O)c1ccc(N(C)Cc2cccc(OC)c2OC)nc1,,3.98 µM (active)
Cc1nc(N)sc1-c1ccccc1,-10.6%,
N=C1C(c2nc3ccccc3[nH]2)=C(O)CN1NC(=O)c1c[nH]c2ccccc12,6.25%,
Cc1cccc(C)c1Nc1nnc(SCC(=O)Nc2sccc2C#N)s1,-9.42%,
